Molecules are shown by their SMILES. This is part of a sample that, as a whole, favours compounds with a hit. Of some 83,000 tested, about 20% had one in any assay.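 Interpretation: 100, growth as untreated; towards 0, rising growth inhibition; 0, no net growth; 0 to -100, cell death. Compounds scoring below 10 were considered active.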 Unmarked numbers belong to inactive results. Calls of active or inactive are those of the source.

Test systems include T-47D breast; BT-549 breast; MDA-MB-435 melanoma; MCF7 breast; HCT-116 colon; HCC-2998 colon; KM12 colon; SW-620 colon.
Experiment in all cases: NCI-60 one-dose screen, 48 h (100 = growth as untreated, 0 = no growth, -100 = all killed)
Common to all, as to details: 10 µM unless noted

`COc1ccccc1/C=C1\COc2ccc(-c3ccccc3)cc2C1=O`: the growth with T-47D breast was 14%; with BT-549 breast it was 12%; in the assay with MDA-MB-435 melanoma, -45% (active); with MCF7 breast it was -9.07% (active); in the assay on HCT-116 colon it was 5.64% (active); in the assay on HCC-2998 colon, 51.6%. In addition, the growth in the assay with KM12 colon is -32% (active).
On to `CC1(C)NCCC[C@]2(C)[C@H]3CC=C4[C@@H]5C[C@@](C)(CO)CC[C@]5(C)CC[C@@]4(C)[C@]3(C)CC[C@@H]12`, for which the growth in the assay on T-47D breast was 57.7%; with BT-549 breast, 78.5%; with MDA-MB-435 melanoma it was 51.5%; in the assay with MCF7 breast, 40.7%; in the assay with HCT-116 colon, 21%; in the assay on HCC-2998 colon, 60.5%. Further, the growth in the assay on KM12 colon is 52.8%.
On to `CC(=O)O[C@]1(C(C)=O)CC[C@H]2[C@@H]3C=C(Cl)C4=CC(=O)CC[C@]4(C)[C@H]3CC[C@@]21C`, for which the growth with T-47D breast is 97.1%; in the assay with BT-549 breast, 94.5%; in the assay with MDA-MB-435 melanoma, 113%; in the assay on MCF7 breast, 112%; in the assay with HCT-116 colon, 96.7%; in the assay with HCC-2998 colon, 103%. Further, the growth in the assay on KM12 colon is 109%.
Take `COc1cc(NCC(O)CN(CC(C)C)CC(C)C)c2nc(C)ccc2c1` (stereo unspecified): the growth with BT-549 breast was 90.9%; with MDA-MB-435 melanoma, 105%; in the assay with SW-620 colon, 92.7%; in the assay on MCF7 breast it was -11.4% (active); in the assay on HCT-116 colon it was 97.3%; with HCC-2998 colon, 89.9%. In the assay on KM12 colon, the growth was 75.5%.
On to `COc1ccc(-c2c[nH]c(C(=O)O)c2-c2cc(OC)c3c(c2OC)OCO3)cc1`, for which the growth was 103% in the assay with BT-549 breast; 104% in the assay with MDA-MB-435 melanoma; 103% in the assay with MCF7 breast; 106% in the assay on HCT-116 colon; 100% in the assay with HCC-2998 colon; 105% in the assay with KM12 colon.
On to `Cc1ccc(-c2c(Br)c(OC(=O)CO[C@@H]3C[C@H](C)CC[C@H]3C(C)C)c(-c3ccc(C)cc3C)c(Br)c2OC(=O)CO[C@H]2C[C@@H](C)CC[C@@H]2C(C)C)c(C)c1`, for which the growth in the assay with BT-549 breast is 85.5%; in the assay on MDA-MB-435 melanoma it was 104%; in the assay with SW-620 colon, 109%; with MCF7 breast it was 92.1%; with HCT-116 colon, 89.4%; in the assay with HCC-2998 colon it was 108%. Moreover, the growth in the assay on KM12 colon is 107%.
For the compound `Cc1cc(C)c(C=O)c(C)c1`, the growth with BT-549 breast is 91.4%; in the assay on MDA-MB-435 melanoma, 103%; with SW-620 colon, 95%; with MCF7 breast it was 106%; with HCT-116 colon, 83.1%; in the assay with HCC-2998 colon, 108%. Further, the growth with KM12 colon is 105%.
`O=C(Nc1ccccc1)Oc1ccccc1-c1ccccc1`: the growth in the assay on BT-549 breast is 76.3%; with MDA-MB-435 melanoma it was 99.9%; in the assay with SW-620 colon, 99.5%; in the assay with MCF7 breast, 95.5%; with HCT-116 colon, 77.6%; in the assay with HCC-2998 colon it was 107%. The growth with KM12 colon was 107%.
As for `CS(=O)(=O)Nc1cc(-c2ccc3ncnc(Nc4ccc5[nH]ncc5c4)c3c2)cnc1Cl`, the growth with BT-549 breast is 69.3%; in the assay on MDA-MB-435 melanoma it was 75%; with SW-620 colon it was 90.8%; with MCF7 breast, 38.5%; in the assay with HCT-116 colon, 92.2%; in the assay on HCC-2998 colon, 92%. The growth with KM12 colon was 102%.
With `CC(C)CN(C(=O)c1ccc(Cl)cc1)c1c(N)n(CC(C)C)c(=O)[nH]c1=O`, the growth with T-47D breast was 105%; in the assay with MDA-MB-435 melanoma, 112%; in the assay on SW-620 colon, 100%; in the assay with MCF7 breast it was 95%; in the assay with HCT-116 colon, 96.2%; in the assay with HCC-2998 colon, 106%. Besides, the growth with KM12 colon was 102%.
As to `COc1cc(/C=C/C(=O)c2c(C)oc3nc[nH]c(=O)c23)ccc1O`, the growth in the assay on BT-549 breast was 100%; with MDA-MB-435 melanoma it was 102%; in the assay on SW-620 colon, 100%; in the assay on MCF7 breast, 90.2%; in the assay with HCT-116 colon, 102%; in the assay on HCC-2998 colon, 100%.
In the case of `COc1ccc(Cl)cc1NC(=O)c1c(NC(=O)C(F)(F)C(F)(F)F)sc2c1CCCCC2`, the growth with BT-549 breast was -4.71% (active); in the assay on MDA-MB-435 melanoma, 8.76% (active); in the assay on SW-620 colon, 12.8%; in the assay on MCF7 breast it was 4.9% (active); in the assay on HCT-116 colon, -0.0954% (active); in the assay with HCC-2998 colon it was 15.9%. The growth in the assay with KM12 colon is 3.84% (active).
As to `CCCCCCCCN1C(=O)/C(=c2\sc3n(c2=O)C2C(NN=3)N(CC)C(=O)N2CC)c2ccccc21` (stereo unspecified), the growth is 86.9% in the assay on BT-549 breast; 57.3% in the assay on MDA-MB-435 melanoma; 86.8% with SW-620 colon; 85.2% with MCF7 breast; 63.2% in the assay on HCT-116 colon; 103% in the assay with HCC-2998 colon. Further, the growth in the assay on KM12 colon was 89.9%.
Regarding `COc1cc(NCCCN(CC(C)C)CC(C)C)c2ncccc2c1`, the growth is 80.4% in the assay with BT-549 breast; 115% in the assay with MDA-MB-435 melanoma; 67.4% in the assay on SW-620 colon; -43.4% (active) in the assay on MCF7 breast; 62% in the assay with HCT-116 colon; 86.4% in the assay with HCC-2998 colon. Moreover, the growth in the assay with KM12 colon is 84.7%.
In the case of `COc1cc(NCCN(CC(C)C)C2CCCC2)c2ncccc2c1`, the growth was 98.8% with BT-549 breast; 111% in the assay on MDA-MB-435 melanoma; 72.2% with SW-620 colon; 42% with MCF7 breast; 63.4% in the assay with HCT-116 colon; 87.5% in the assay with HCC-2998 colon. The growth in the assay with KM12 colon is 86.1%.
For the compound `O=C(O)CNC(=O)CN1C(=O)c2ccccc2C1=O`, the growth in the assay on BT-549 breast is 89.5%; in the assay on MDA-MB-435 melanoma, 107%; in the assay with SW-620 colon it was 105%; in the assay on MCF7 breast it was 96.3%; in the assay with HCT-116 colon it was 89.3%; in the assay with HCC-2998 colon, 106%. Moreover, the growth with KM12 colon was 115%.
As to `COc1cc(NCC(O)CN(CC(C)C)C2CCCC2)c2ncccc2c1` (stereo unspecified), the growth in the assay on BT-549 breast was 89.5%; in the assay with MDA-MB-435 melanoma, 107%; in the assay with SW-620 colon it was 70.5%; in the assay with MCF7 breast it was 24.1%; in the assay with HCT-116 colon, 68%; in the assay on HCC-2998 colon, 97.3%. The growth with KM12 colon was 87%.
As to `CN(C)Cc1c(-c2ccccc2)[nH]c2ccccc12`, the growth in the assay on BT-549 breast was 75.3%; with MDA-MB-435 melanoma, 105%; with MCF7 breast, 81.8%; in the assay with HCT-116 colon, 67.9%; in the assay with HCC-2998 colon, 98.2%; in the assay on KM12 colon, 96.7%.
Consider `O=c1[nH]c2c(s1)CCCC2CN1CCCCC1` (stereo unspecified), for which the growth was 72.6% in the assay with BT-549 breast; 107% in the assay with MDA-MB-435 melanoma; 114% in the assay with SW-620 colon; 96.3% in the assay on MCF7 breast; 76.8% in the assay with HCT-116 colon; 100% with HCC-2998 colon. Moreover, the growth with KM12 colon is 108%.
Take `CC1(c2ccccc2)NC(=O)N(CC(=O)Nc2cccc(I)c2)C1=O` (stereo unspecified): the growth with T-47D breast is 81.5%; with MDA-MB-435 melanoma it was 102%; in the assay on SW-620 colon, 92.2%; in the assay on MCF7 breast it was 85.5%; in the assay on HCT-116 colon, 97.5%; with HCC-2998 colon, 106%. In the assay on KM12 colon, the growth is 90.9%.
Consider `CCCCCCCCCCCCCCCCCCOc1ccccc1N`, for which the growth is -5.26% (active) in the assay on BT-549 breast; 78.7% in the assay with MDA-MB-435 melanoma; 98.7% with SW-620 colon; 75.4% with MCF7 breast; 44% in the assay with HCT-116 colon; 88.8% with HCC-2998 colon. In addition, the growth in the assay on KM12 colon was 39.8%.
`CCC(C)N(CCNc1cc(OC)cc2cccnc12)CCC(C)C` (stereo unspecified): the growth in the assay on BT-549 breast is 90.8%; in the assay with MDA-MB-435 melanoma it was 107%; in the assay on SW-620 colon it was 58.4%; in the assay on MCF7 breast it was 25.7%; with HCT-116 colon, 64.9%; with HCC-2998 colon it was 79.1%. Besides, in the assay with KM12 colon, the growth is 77.6%.
On to `CCN1C(=O)N(CC)C2NC(SC)=NC21` (stereo unspecified), for which the growth was 103% with BT-549 breast; 102% in the assay on MDA-MB-435 melanoma; 97.6% with SW-620 colon; 99.3% with MCF7 breast; 104% in the assay with HCT-116 colon; 99.3% in the assay on HCC-2998 colon. In addition, in the assay on KM12 colon, the growth is 102%.
With `CCN(CC)CCCC(Nc1c2ccc(Cl)cc2nc2ccc(OC)cc12)c1ccc(Cl)cc1` (stereo unspecified), the growth is 43.4% with BT-549 breast; -88.2% (active) in the assay with MDA-MB-435 melanoma; -75.8% (active) in the assay on SW-620 colon; -73.8% (active) in the assay with MCF7 breast; -88.8% (active) in the assay with HCT-116 colon; -75.4% (active) in the assay with HCC-2998 colon. Further, in the assay with KM12 colon, the growth is -56.9% (active).
Consider `Cc1ccccc1C(c1ccccc1)c1ccccc1C`, for which the growth in the assay with BT-549 breast was 86.1%; in the assay with MDA-MB-435 melanoma, 105%; in the assay with SW-620 colon, 97.7%; with MCF7 breast, 98.8%; in the assay with HCT-116 colon, 73.2%; in the assay on HCC-2998 colon it was 101%. Also, in the assay with KM12 colon, the growth was 98.2%.
Consider `COc1cc(-c2cc(=O)oc3cc(O)ccc23)c(OC)c2c1OCO2`, for which the growth is 90.9% with BT-549 breast; 101% in the assay on MDA-MB-435 melanoma; 96.6% in the assay with SW-620 colon; 102% with MCF7 breast; 98.4% in the assay on HCT-116 colon; 97.3% in the assay with HCC-2998 colon. Further, in the assay on KM12 colon, the growth was 93.8%.
With `COc1cc(CNC(=O)CCCCC[P+](c2ccccc2)(c2ccccc2)c2ccccc2)c(OC)c2c1OCO2`, the growth is 37.8% in the assay on BT-549 breast; 39% in the assay with MDA-MB-435 melanoma; 70.7% in the assay on SW-620 colon; 67.4% with MCF7 breast; 50.4% in the assay with HCT-116 colon; 57.6% in the assay with HCC-2998 colon. For the same compound, the growth with KM12 colon is 45.6%.

(Values after PubChem BioAssay (NCI).)
